Assay results published in the supplement of paper PMC3334620.
The full ranking holds about 33,000 sequences; the median of “E-score (-0.5 to 0.5)” is about -0.054, and the highest 2% start at about 0.39. Many of the other results were omitted from the sample, so the highest values are more common in it than they were.

Target: Ylr278c (UniProt Q05854)
Assay: PBM E-score (8-mer binding enrichment) (E-score (-0.5 to 0.5)); higher = stronger / more preferred TF binding
Conditions: protein concentration: 200 nM; construct: GST-DNA-binding domain
Experimental: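 Universal 'all 10-mer' protein binding microarrays (Agilent AMADID 015681) probed with GST-tagged S. cerevisiae TFs (full-length or DBD) made by in vitro transcription/translation (PURExpress), about 100-200 nM. Bound TF was detected with fluorescent anti-GST. Each ungapped 8-mer (which stands for itself and its reverse complement) is scored by the PBM enrichment score (E-score), a modified Wilcoxon-Mann-Whitney statistic from -0.5 to +0.5, computed with the Universal PBM Analysis Suite. Scale: above 0.35 generally sequence-specific binding.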

Sequence of UniProt Q05854 (Q05854 whole entry): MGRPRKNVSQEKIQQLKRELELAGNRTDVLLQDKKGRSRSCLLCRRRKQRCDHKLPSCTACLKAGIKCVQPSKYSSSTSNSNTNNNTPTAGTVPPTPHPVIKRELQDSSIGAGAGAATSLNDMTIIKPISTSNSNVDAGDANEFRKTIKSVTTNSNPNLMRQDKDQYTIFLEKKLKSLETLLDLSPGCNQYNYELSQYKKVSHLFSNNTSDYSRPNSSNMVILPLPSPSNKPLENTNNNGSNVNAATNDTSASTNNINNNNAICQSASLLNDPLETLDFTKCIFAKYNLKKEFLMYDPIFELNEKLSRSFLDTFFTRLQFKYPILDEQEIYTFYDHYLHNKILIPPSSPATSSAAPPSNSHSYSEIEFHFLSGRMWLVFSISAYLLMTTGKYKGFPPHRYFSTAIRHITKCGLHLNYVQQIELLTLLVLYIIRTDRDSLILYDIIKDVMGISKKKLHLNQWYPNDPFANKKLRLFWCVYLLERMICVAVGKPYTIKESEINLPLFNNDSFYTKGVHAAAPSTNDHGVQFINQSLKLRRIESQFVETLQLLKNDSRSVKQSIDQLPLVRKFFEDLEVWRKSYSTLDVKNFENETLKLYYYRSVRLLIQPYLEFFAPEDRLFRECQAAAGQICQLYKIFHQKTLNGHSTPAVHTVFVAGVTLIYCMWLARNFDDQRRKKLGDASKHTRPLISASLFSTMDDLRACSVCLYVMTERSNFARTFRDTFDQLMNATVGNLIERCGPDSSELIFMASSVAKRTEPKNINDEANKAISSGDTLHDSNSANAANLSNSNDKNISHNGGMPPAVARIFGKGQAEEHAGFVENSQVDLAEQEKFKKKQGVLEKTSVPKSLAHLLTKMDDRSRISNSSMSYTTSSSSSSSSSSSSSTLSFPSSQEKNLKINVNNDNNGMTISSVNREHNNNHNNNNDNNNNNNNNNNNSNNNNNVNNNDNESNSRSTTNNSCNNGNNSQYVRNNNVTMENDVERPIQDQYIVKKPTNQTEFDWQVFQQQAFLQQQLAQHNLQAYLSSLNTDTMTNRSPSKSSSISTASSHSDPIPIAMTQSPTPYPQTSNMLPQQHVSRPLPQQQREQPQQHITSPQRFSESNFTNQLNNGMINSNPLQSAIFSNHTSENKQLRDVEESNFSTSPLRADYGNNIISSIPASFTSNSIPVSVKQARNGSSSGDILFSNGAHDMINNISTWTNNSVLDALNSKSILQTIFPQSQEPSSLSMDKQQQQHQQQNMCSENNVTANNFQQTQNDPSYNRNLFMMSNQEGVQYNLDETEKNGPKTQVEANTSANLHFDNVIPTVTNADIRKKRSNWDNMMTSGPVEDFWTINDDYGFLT

| Sequence | PBM E-score |
| --- | --- |
| CTCGGAAA | 0.374 |
| GTTCGGGA | 0.277 |
| ATCGGGGG | 0.209 |
| AACAAGCA | 0.0514 |
| AACCGGGC | 0.0679 |
| CCTCCAGC | -0.37 |
| GTCGGATA | 0.312 |
| GTTCCGCA | 0.289 |
| CGGCTGGA | 0.0769 |
| GTGGAGTA | -0.135 |
| TCCGCTAA | 0.267 |
| GTTCTAGA | 0.0109 |
| CGGACGGC | 0.313 |
| CCGGGAGA | 0.362 |
| TCCGCGAA | 0.343 |
| ACTGCTAA | -0.185 |
| CCTGATAC | -0.0837 |
| CCACTATC | 0.00626 |
| CCGGACAC | 0.371 |
| AGTGTTAT | -0.0541 |
| AACACCGG | 0.411 |
| CCGGACGC | 0.364 |
| GGAAGTAC | 0.253 |
| GAGGTGAA | -0.0886 |
| CCTAGTAA | 0.00285 |

| Sequence | PBM E-score |
| --- | --- |
| ACGGATTC | 0.246 |
| AGTTCACC | 0.126 |
| ATCCCCCC | -0.298 |
| TATATCCA | -0.171 |
| CTCAGTCA | -0.282 |
| GTCCGCAC | 0.308 |
| CGGAGATC | 0.479 |
| CATTGCTA | -0.0953 |
| ATACCGGA | 0.405 |
| CTCTGCTA | -0.128 |
| GAGGGAAA | -0.26 |
| GGTTCGTA | -0.0544 |
| CTAGGCAA | -0.0858 |
| GAAAGTAA | -0.0679 |
| AGGAATAG | 0.102 |
| ACTCCAAA | -0.118 |
| AAGCGCAA | 0.0312 |
| AAAACTCC | 0.386 |
| GGGACTTA | -0.0692 |
| GAGTTCAC | 0.0107 |
| AGTCCTAA | -0.163 |
| GACGGAGC | 0.378 |
| ACAAGACA | -0.0802 |
| GCCGCAGA | 0.143 |
| ATAACTGG | -0.0346 |

| Sequence | PBM E-score |
| --- | --- |
| CACCGCGC | 0.201 |
| CACTCCGC | 0.393 |
| AGTGCGAG | -0.276 |
| CTAGCATC | -0.167 |
| AAGTGGGG | 0.0493 |
| GCACCGGC | 0.264 |
| TCCGGTAA | 0.44 |
| GTGGACAA | 0.124 |
| ACGGACAT | 0.392 |
| CCCGCGGC | 0.336 |
| ACCCGCCG | 0.307 |
| ACACGGAA | 0.288 |
| ATCCGGTC | 0.346 |
| GGTGTGAC | -0.172 |
| TCTCGAAA | -0.21 |
| GAACTACC | 0.0269 |
| CGACTGCC | 0.0706 |
| CTCGGAAG | 0.303 |
| AGTTGGTA | -0.238 |
| ATTGTCCG | 0.452 |
| CTTCCGGC | 0.371 |
| GAAAGCAA | 0.145 |
| ACCCTAAA | 0.099 |
| ATGTCCCG | 0.319 |
| AACGCCGT | 0.272 |

| Sequence | PBM E-score |
| --- | --- |
| CTTCAACC | -0.0749 |
| ACCCCGGC | 0.355 |
| GTGTCGGA | 0.417 |
| ATTAGCTC | -0.0566 |
| CCATAGGG | -0.154 |
| CCCCTCGC | -0.239 |
| CCGATTCC | 0.393 |
| AAAGCACA | -0.103 |
| CTGAGGGC | -0.251 |
| CTGGAGAA | -0.141 |
| AACCCCGA | 0.431 |
| GAACCAGC | -0.126 |
| CGAAGCGC | 0.197 |
| GCTAAATA | -0.231 |
| CTCAGCCA | -0.0917 |
| CCGGACAA | 0.444 |
| CCGGACTA | 0.458 |
| AATACCGG | 0.416 |
| GTCGGAAC | 0.413 |
| AAACCCCG | 0.449 |
| AATTCGGA | 0.449 |
| ACACCGGT | 0.324 |
| ACAACTCC | 0.295 |
| ATGTACTC | -0.0177 |
| AATGTCCG | 0.458 |

| Sequence | PBM E-score |
| --- | --- |
| ATTCATAC | 0.0829 |
| ATGGAGAC | -0.103 |
| ACCGGATC | 0.354 |
| ACACCGGC | 0.355 |
| CGGGGATA | 0.349 |
| AATAATAT | 0.23 |
| AGAGGTGC | 0.0557 |
| AAATCCGA | 0.449 |
| CGTGCGGA | 0.279 |
| CGACGCGC | 0.21 |
| CATTTTCG | 0.173 |
| TGATCTAA | -0.15 |
| ATCTCCAG | -0.0917 |
| ATTCCGTG | 0.361 |
| CCGCTTTC | 0.211 |
| TCCGGGAA | 0.419 |
| CCGTTCCA | 0.0158 |
| ACGGGACC | 0.0315 |
| ATTCCTGC | 0.0732 |
| CGGGGGAA | 0.255 |
| CTCCGAGA | 0.452 |
| AGCGGAGA | 0.394 |
| CACAGATC | -0.0312 |
| AAATCAAC | -0.111 |
| GTCCGACA | 0.393 |

| Sequence | PBM E-score |
| --- | --- |
| ACTTCACT | -0.0406 |
| CGCCGCAC | 0.222 |
| AGCCGGAA | 0.43 |
| GCCGGACA | 0.447 |
| CCCGGAGG | 0.439 |
| CGTATCTC | 0.148 |
| ACGTCCGC | 0.299 |
| CGGACAAC | 0.389 |
| AACTCAGT | -0.15 |
| CAGGATTC | -0.11 |
| AATTCGGC | 0.157 |
| GGCGCACA | 0.145 |
| ACTCTCCA | -0.0794 |
| CCGCGCGC | 0.28 |
| CCCTAGTC | -0.368 |
| CAAGCTGC | -0.103 |
| AGGAGACC | -0.145 |
| CTCCGAAG | 0.479 |
| AGTGCGTA | -0.0325 |
| ATCGGAAC | 0.406 |
| CTCCGCCA | 0.391 |
| CATCCATA | -0.123 |
| CGAACTGC | 0.0356 |
| ACGGAGTA | 0.452 |
| CTCCGTGA | 0.425 |

| Sequence | PBM E-score |
| --- | --- |
| AATTTCCC | 0.114 |
| AACACTTG | -0.16 |
| AATCCAGT | 0.108 |
| AGCGCTCC | 0.0243 |
| CGTCGGTC | 0.215 |
| CATTTCCC | 0.161 |
| GTGCTAGA | -0.277 |
| CCAGCTCC | 0.22 |
| GAGTCGCC | 0.0773 |
| CCGGAAAA | 0.453 |
| AAATTCCC | 0.254 |
| GAAATCGC | 0.214 |
| GTCGGAAA | 0.424 |
| ATTCGGCC | 0.284 |
| AATGCCGC | 0.352 |
| AACTGGCC | 0.0711 |
| TGGACGAA | -0.116 |
| CAACTCCC | 0.154 |
| GATCGGAA | 0.408 |
| CTCTCGAA | -0.33 |
| CAGGTTGG | -0.138 |
| ACTCCCCT | 0.174 |
| TCCACGGA | 0.406 |
